Source: PubChem BioAssay
ERK AVP block: qHTS Assay for Inhibitors of the ERK Signaling Pathway using a Homogeneous Screening Assay | HEK293-V1b, vasopressin-stimulated pERK AlphaScreen | Potency, µM (top dose mostly 57.5 µM), for the others: at the top dose activity, negative = inhibition, usual class: inhibitors | actives 0.99% (n = 72,000) | AID 995, 2007; note: nearly all actives have a fitted effect of over 55% in size
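qHTS, compounds titrated on V1b-expressing HEK293 cells. Preincubation 30 min at 37C, vasopressin 25 nM for 5 min, lysis 10 min, bead incubation 5 hr at room temperature.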
PK Bst: Pyruvate Kinase. Potency, µM. actives 1.2% (n = 51,000). purified pyruvate kinase, luminescence ATP production; ribose 5-phosphate activator present at AC10; in the data active = potency below about 11 µM; inconclusive = mostly about 12 µM to 25 µM;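 the screen sought inhibitors and activators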;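 note: scaled between full activation by ribose 5 phosphate and full inhibition by luteolin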
Pol III holo inh: qHTS Assay for Inhibitors of DNA Polymerase III Holoenzyme System; AID 603, 2007; actives 0.25% (n = 71,000); reconstituted DNA polymerase III holoenzyme replication, biochemical; Potency, µM (highest dose often 57.1 µM), inactives show at the top dose activity change, negative = inhibition
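Reconstituted *E. coli* holoenzyme (0.35 nM Pol III, 1 nM beta, 154 nM SSB, 2 nM primase) was preincubated with compound for 15 min at RT. Synthesis on 1.4 nM ssM13Gori ran 35 min, then was stopped with PicoGreen/EDTA and read as dsDNA fluorescence.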
Luciferase inh: qHTS Assay for Inhibitors of Firefly Luciferase | Luciferin 4-monooxygenase (Photinus pyralis), P08659 | Potency, µM (series often up to 57.1 µM), inactives show top-dose activity change, negative = inhibition, most hits filed as inhibitors | actives 2.2% (n = 72,000) | purified firefly luciferase, luminescence, 8 min | AID 411, 2009; note: nearly all actives have a fitted effect of over 40% in size
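Here, luciferase activity is measured as luminescence following an 8 min room-temperature reaction at 10 uM ATP, pH 7.2. Every library sample is titrated.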
Tau fil binding: qHTS Assay for Tau Filament Binding | Potency, µM (series often up to 57.1 µM), for inactives: at the top dose activity change, negative = inhibition | recombinant tau filaments, thioflavin S fluorescence, 15 h; filaments grown with octadecylsulfate alongside compound | Microtubule-associated protein tau (Homo sapiens), P10636 | actives 2% (n = 71,000);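 note: actives lower thioflavin S fluorescence by blocking filaments or displacing dye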
Target sequence (P10636 whole entry, looked up): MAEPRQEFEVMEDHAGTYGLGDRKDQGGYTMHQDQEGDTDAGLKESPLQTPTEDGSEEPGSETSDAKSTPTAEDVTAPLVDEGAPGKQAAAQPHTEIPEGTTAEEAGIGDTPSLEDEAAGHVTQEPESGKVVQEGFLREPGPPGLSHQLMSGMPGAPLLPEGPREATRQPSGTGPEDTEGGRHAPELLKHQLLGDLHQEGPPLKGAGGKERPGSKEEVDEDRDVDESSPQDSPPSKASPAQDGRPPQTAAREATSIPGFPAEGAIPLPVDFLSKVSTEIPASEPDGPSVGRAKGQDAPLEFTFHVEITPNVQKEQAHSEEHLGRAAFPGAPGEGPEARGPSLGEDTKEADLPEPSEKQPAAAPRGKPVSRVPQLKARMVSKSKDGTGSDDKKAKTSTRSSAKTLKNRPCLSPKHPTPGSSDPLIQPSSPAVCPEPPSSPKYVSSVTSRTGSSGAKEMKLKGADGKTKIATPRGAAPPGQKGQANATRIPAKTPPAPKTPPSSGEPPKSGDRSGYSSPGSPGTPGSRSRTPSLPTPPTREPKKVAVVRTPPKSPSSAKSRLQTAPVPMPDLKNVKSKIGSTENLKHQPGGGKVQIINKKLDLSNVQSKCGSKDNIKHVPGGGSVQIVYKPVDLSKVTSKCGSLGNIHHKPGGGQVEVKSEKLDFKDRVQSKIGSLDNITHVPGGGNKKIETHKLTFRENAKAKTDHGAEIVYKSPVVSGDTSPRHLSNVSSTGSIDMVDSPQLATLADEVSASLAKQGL
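ThS-based fibril read: tau 1 uM final, inducer ODS 30 uM final, 37 C for 15 h, ex 450/em 510 nm.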
ALOX15 inhib: qHTS Assay for Inhibitors of 15-hLO (15-human lipoxygenase) | Polyunsaturated fatty acid lipoxygenase ALOX15 (Homo sapiens), P16050 | purified 15hLO-1, xylenol orange hydroperoxide absorbance | Potency, µM (titrated, usually from 57.1 µM), without a hit: at the top dose activity change, negative = inhibition, actives largely listed as inhibitors | actives 1.4% (n = 74,000) | AID 887, 2007; note: nearly all actives have a fitted effect of over 55% in size
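Inhibition is scored from a chromogenic endpoint. After 15 min enzyme-compound contact, arachidonic acid (50 uM final) reacts 6 min with 40 nM 15hLO-1 at room temperature, then Fe-XO reagent is added for 30 min and absorbance ratio recorded.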
Numbers without * were called inactive; i = inactive; ? = inconclusive; · = no result given; [ ] = remark or other dose. A selection: hits, their analogues and other compounds. The true share with any hit is near 6%. Unless noted, calls come from the whole dose curve; as a rule, active = well fitted curve in the direction sought with a large enough effect; inconclusive = small, poorly fitted or top-dose-only effect, or another doubt; inactive = no such curve, though single readings can be large; an effect the other way counts as inactive or inconclusive. Unless noted, % is set by controls: 0 for no effect and ±100 for the full control effect; potency is the fitted concentration of half-maximal effect.

SMILES | ERK AVP block | PK Bst | Pol III holo inh | Luciferase inh | Tau fil binding | ALOX15 inhib
C[C@@H]1CC[C@H]2C(=O)N3[C@@H](CC[C@@H](C)[C@@H]3c3ccc(Br)cc3)C(=O)N2[C@@H]1c1ccc(Br)cc1 | 44%[11.5 µM] | · | · | 0%[11.4 µM] | · | ?
O=C(COc1ccc(C(=S)N2CCOCC2)cc1)N1CCCC1 | -13% | >57 | 0% | 3% | 3% | 0%
c1ccc(Nc2nc3ccccc3[nH]2)nc1 | -28% | i | -6% | 20µM* | -2% | 32%
Cc1cnc(CNc2cc(-c3ccccc3Cl)ncn2)cn1 | -21% | · | -3% | 3%[2.29 µM] | 0% | 0%
CCOC(=O)c1n[nH]c2ccccc12 | · | >26 | · | 2%[25.5 µM] | · | ·
COc1ccc(C(=O)Cn2nnc(-c3cccs3)n2)cc1 | 12% | · | -4% | -19% | -1% | 6%
OCC1OC(/C=C\c2ccccc2)C=CC1Oc1ccc2c(c1)OCO2 (configuration not stated) | 6%[11.5 µM] | · | · | · | · | -6%[11.4 µM]
O=C(c1cccc(F)c1)N1CCC2(CC1)CCN(c1ccncc1)CC2 | 6% | · | -6% | 0%[11.4 µM] | 27% | 3%
CC(=O)N=C(N)Sc1nc2ccccc2[nH]1 | · | ? | · | 13µM* | · | ·
COC(=O)C1C(=O)c2c([nH]c(C(=O)OC3CCCCC3)c2C)CC1C (configuration not stated) | -5% | · | -3% | 1µM* | 49% | 0%
Cc1ccc(-c2nc3c(=O)n(C)c4ccccc4c3o2)cc1 | -10% | 0.17* | -2% | -7% | 60% | -3%
COCCn1c(=O)c(-c2ccc(Cl)cc2)nc2cnc(Nc3ccccc3)nc21 | 16% | · | -3% | 1%[11.4 µM] | 386% | -2%
Nc1ccc(N2CCCCC2)cc1N1CCCCC1 | ? | >57 | -8% | -4% | 7.9µM* | ?
CON(C)C(=O)c1nnc2c(n1)[nH]c1ccccc12 | 21%[11.5 µM] | · | · | -5%[11.4 µM] | · | 5%[11.4 µM]
O=C1CCCC/C1=C\Nc1ccc(O)cc1 | -8% | >11 | -11% | -3% | -17% | 20µM*
COc1cccc(NC(=O)CSc2nnc(-c3cc(C)n(-c4ccccc4)c3C)o2)c1 | -26% | · | 9% | -22% | 37% | -26%
O=C1c2ccccc2C(=O)C12Cc1ccccc1N1CCN(c3ccccc3)CC12 (configuration not stated) | -8% | >57 | 0% | 0% | 10µM* | 5%
CCOC(=O)C1CCN(c2c(N3CCCCCC3)c(=O)c2=O)CC1 | -20% | · | -3% | -1% | -10% | 0%
Cc1nn(-c2cc(N3CCCCC3)ccc2N)c(=O)c2ccccc12 | ? | >57 | -2% | -1% | ? | -16%
O=C(c1cnccn1)N1CCC2(CC1)CN(c1ncccn1)C2 | 19% | · | 8% | 1%[11.4 µM] | 17% | -3%
NCCSS(=O)(=O)CCN | 5%[11.5 µM] | · | -6%[11.4 µM] | 2%[11.4 µM] | 4%[11.4 µM] | 21%[11.4 µM]
Cc1nc(NC2CCCCC2)c2nc(-c3ccccc3)n(CCN3CCCC3)c2n1 | ? | · | 0% | · | -19% | -6%
O=C(O)/C=C\C(=O)Nc1ccc2c(c1)-c1ccccc1C2 | -11%[11.5 µM] | · | -9%[11.4 µM] | 1%[11.4 µM] | 1%[11.4 µM] | 0%[11.4 µM]
COc1ccccc1N1CCN(c2nc(-c3ccccc3)cc(C(F)(F)F)n2)CC1 | 5% | >57 | 2% | 0% | 8% | -1%
Cn1ccc2cc(NC(=O)Nc3cccnc3)ccc21 | -13% | · | -6% | 16µM* | 22% | 1%[25.6 µM]
SMILES | ERK AVP block | PK Bst | Pol III holo inh | Luciferase inh | Tau fil binding | ALOX15 inhib
Cc1ccc2nc3ccc(N4CCCC4)nn3c(=O)c2c1 | 7% | i | 0% | ? | -24% | 25µM*
CCNc1ncc2nc(-c3ccc(F)cc3)c(=O)n(Cc3ccc(F)cc3)c2n1 | -14% | · | 2% | 0%[11.4 µM] | 3% | -2%
COc1c(O)ccc2c1CN1CCc3cc4c(cc3[C@@H]1C2)OCO4 | -6%[11.5 µM] | · | -9%[11.4 µM] | -5%[11.4 µM] | 2%[11.4 µM] | ?
CC(=O)Nc1ccc(Nc2nc(C)nc3c2oc2ccccc23)cc1 | -18% | i | -9% | -2% | -7% | 0%
Cc1ccc(/C=c2\sc3nc(-c4ccccc4Br)nn3c2=O)o1 | -7% | >57 | -8% | -20% | -2% | -2%
Cc1cc2nc(-c3ccc(SCC(=O)N4CCN(C(=O)c5ccco5)CC4)nc3)[nH]c2cc1C | 8% | 0.79* | -13% | 0.63µM* | 20% | -10%
Cc1ccc(S(=O)(=O)N2C(=O)CCC2C(=O)NCc2ccco2)cc1 (configuration not stated) | -1% | ? | 2% | 2% | -6% | 2%
COc1ccc(Oc2ncc3nc(-c4ccc(F)cc4)c(=O)n(CCC#N)c3n2)cc1 | -10% | · | 16% | -1%[11.4 µM] | -11% | 5%
Cn1c(=O)c(-c2cc(F)cc(F)c2)nc2cnc(Oc3ccccc3)nc21 | -29% | · | -12% | 1%[11.4 µM] | 13µM* | 11%
CNc1nc(-c2ccc(Cl)cc2)cs1 | -26% | 8.1* | -3% | 10µM* | 7% | -19%
Cc1ccc2nc(NCc3ccccc3)[nH]c2c1 | · | i | · | 10µM* | · | ·
CC(=O)Nc1cccc(NC(=O)c2cc3ccccc3o2)c1 | ? | ? | -5% | 13µM* | 6% | 9%
CC(=O)N1CCN(c2ccc(Nc3nc(C)nc4c3oc3ccccc34)cc2)CC1 | 10µM* | · | 1% | -3% | 20µM* | -11%
CO[C@H]1COC(=O)[C@@H](C)COC(=O)[C@@H](COCc2ccccc2)NC(=O)C/C=C\[C@H]1C | 10%[11.5 µM] | · | · | 1%[11.4 µM] | · | 7%[11.4 µM]
COc1ccc(CCNc2ncnc3c2oc2ccccc23)cc1OC | 32µM* | i | -8% | 1% | 24% | 8%
CCCCCCCCO | 0% | · | 1% | · | 1% | 0%
